According to PubChem BioAssay AID1159580 (chemical genetic matrix, 2015):
Hit rate of the full screen: of about 5,500 compounds, about 2,000 (36%) were called active. Not shown: some 18% with an inconclusive outcome. Rule as the data show it: active = normalized growth mostly below about 0.91 (no sharp cut-off); inconclusive = no clear call, values can overlap the other calls; inactive = mostly above about 0.92. This is one part of the list.

Test: chemical genetic growth profiling, strain panel (AID 1159580);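 also: tested at 20 µM; growth read once vehicle control cultures reached saturation at 30 °C; 1 = growth at the plate median or of vehicle wells; lower values mean less growth of the strain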
Conditions: growth OD
[1] = S. cerevisiae deletion strains, locus YDL101C, strain DUN1, active compounds read low
[2] = S. cerevisiae deletion strains, locus YJL095W, strain BCK1, active compounds read low
[3] = S. cerevisiae deletion strains, locus YOR061W, strain CKA2, active compounds read low

Measured: normalized growth

COC(=O)c1cnn(-c2c(Cl)cccc2Cl)c1C=C(C#N)C#N
inactive: S. cerevisiae deletion strains, locus YAR019C, strain CDC15, active compounds read low 0.939 | S. cerevisiae deletion strains, locus YBL105C, strain PKC1, active compounds read low 0.957 | S. cerevisiae deletion strains, locus YBR135W, strain CKS1, active compounds read low 0.954 | S. cerevisiae deletion strains, locus YBR136W, strain MEC1, active compounds read low 0.952 | S. cerevisiae deletion strains, locus YBR160W, strain CDC28, active compounds read low 0.955 | S. cerevisiae deletion strains, locus YDL017W, strain CDC7, active compounds read low 0.953 | S. cerevisiae deletion strains, locus YDL028C, strain MPS1, active compounds read low 0.946 | [1] 0.944 | S. cerevisiae deletion strains, locus YDL108W, strain KIN28, active compounds read low 0.961 | S. cerevisiae deletion strains, locus YDL132W, strain cdc53, active compounds read low 0.942 | S. cerevisiae deletion strains, locus YDL214C, strain PRR2, active compounds read low 0.966 | S. cerevisiae deletion strains, locus YDR052C, strain DBF4, active compounds read low 0.948 | S. cerevisiae deletion strains, locus YDR054C, strain cdc34, active compounds read low 0.943 | S. cerevisiae deletion strains, locus YDR226W, strain ADK1, active compounds read low 0.956 | S. cerevisiae deletion strains, locus YDR477W, strain SNF1, active compounds read low 0.972 | S. cerevisiae deletion strains, locus YER123W, strain YCK3, active compounds read low 0.954 | S. cerevisiae deletion strains, locus YER133W, strain GLC7, active compounds read low 0.922 | S. cerevisiae deletion strains, locus YFL009W, strain cdc4, active compounds read low 0.936 | S. cerevisiae deletion strains, locus YFL029C, strain CAK1, active compounds read low 0.954 | S. cerevisiae deletion strains, locus YFR003C, strain YPI1, active compounds read low 0.95 | S. cerevisiae deletion strains, locus YFR019W, strain FAB1, active compounds read low 0.966 | S. cerevisiae deletion strains, locus YFR028C, strain CDC14, active compounds read low 0.949 | S. cerevisiae deletion strains, locus YGR040W, strain KSS1, active compounds read low 0.944 | S. cerevisiae deletion strains, locus YGR052W, strain FMP48, active compounds read low 0.93 | S. cerevisiae deletion strains, locus YGR092W, strain DBF2, active compounds read low 0.912 | S. cerevisiae deletion strains, locus YHR079C, strain IRE1, active compounds read low 0.775 | S. cerevisiae deletion strains, locus YHR082C, strain KSP1, active compounds read low 1.1 | S. cerevisiae deletion strains, locus YHR205W, strain SCH9, active compounds read low 1 | S. cerevisiae deletion strains, locus YIL147C, strain SLN1, active compounds read low 0.947 | [2] 0.782 | S. cerevisiae deletion strains, locus YJL128C, strain PBS2, active compounds read low 0.969 | S. cerevisiae deletion strains, locus YJL157C, strain FAR1, active compounds read low 0.962 | S. cerevisiae deletion strains, locus YJR016C, strain ILV3, active compounds read low 0.955 | S. cerevisiae deletion strains, locus YJR066W, strain TOR1 (second series), active compounds read low 0.964 | S. cerevisiae deletion strains, locus YJR066W, strain TOR1, active compounds read low 1.08 | S. cerevisiae deletion strains, locus YKL048C, strain ELM1, active compounds read low 0.922 | S. cerevisiae deletion strains, locus YKL067W, strain YNK1, active compounds read low 0.955 | S. cerevisiae deletion strains, locus YKL101W, strain HSL1, active compounds read low 0.958 | S. cerevisiae deletion strains, locus YKL193C, strain SDS22, active compounds read low 0.949 | S. cerevisiae deletion strains, locus YKL203C, strain TOR2, active compounds read low 1.03 | S. cerevisiae deletion strains, locus YLR133W, strain CKI1, active compounds read low 0.968 | S. cerevisiae deletion strains, locus YLR403W, strain SFP1, active compounds read low 0.975 | S. cerevisiae deletion strains, locus YML070W, strain DAK1, active compounds read low 0.961 | S. cerevisiae deletion strains, locus YMR001C, strain CDC5, active compounds read low 0.953 | S. cerevisiae deletion strains, locus YMR205C, strain PFK2 (second series), active compounds read low 0.975 | S. cerevisiae deletion strains, locus YMR277W, strain FCP1, active compounds read low 0.949 | S. cerevisiae deletion strains, locus YNL006W, strain LST8, active compounds read low 0.955 | S. cerevisiae deletion strains, locus YNL020C, strain ARK1, active compounds read low 0.969 | S. cerevisiae deletion strains, locus YNL161W, strain CBK1, active compounds read low 0.94 | S. cerevisiae deletion strains, locus YNL183C, strain NPR1, active compounds read low 0.863 | S. cerevisiae deletion strains, locus YNL207W, strain RIO2, active compounds read low 0.95 | S. cerevisiae deletion strains, locus YNL222W, strain SSU72, active compounds read low 0.966 | S. cerevisiae deletion strains, locus YNL307C, strain MCK1 (second series), active compounds read low 0.986 | S. cerevisiae deletion strains, locus YOL078W, strain AVO1, active compounds read low 0.946 | S. cerevisiae deletion strains, locus YOL136C, strain PFK27, active compounds read low 0.969 | [3] 0.95 | S. cerevisiae deletion strains, locus YOR119C, strain RIO1, active compounds read low 0.961 | S. cerevisiae deletion strains, locus YOR231W, strain MKK1, active compounds read low 0.797 | S. cerevisiae deletion strains, locus YOR329C, strain SCD5, active compounds read low 0.947 | S. cerevisiae deletion strains, locus YPL031C, strain PHO85, active compounds read low 0.948 | S. cerevisiae deletion strains, locus YPL153C, strain RAD53, active compounds read low 0.938 | S. cerevisiae deletion strains, locus YPL204W, strain HRR25, active compounds read low 0.956 | S. cerevisiae deletion strains, locus YPL209C, strain IPL1, active compounds read low 0.954 | S. cerevisiae deletion strains, locus YPR025C, strain CCL1, active compounds read low 0.942 | S. cerevisiae deletion strains, locus YPR106W, strain ISR1, active compounds read low 0.942 | S. cerevisiae deletion strains, locus YPR111W, strain DBF20, active compounds read low 0.953 | S. cerevisiae deletion strains, strain NNK1, active compounds read low 0.969 | S. cerevisiae deletion strains, strain TSCII, active compounds read low 0.943
active: S. cerevisiae deletion strains, locus YLR113W, strain HOG1, active compounds read low 0.748 | S. cerevisiae deletion strains, locus YPL256C, strain CLN2, active compounds read low 0.781

O=C(O)/C=C1\CCCc2ccccc2C1O (stereo unspecified)
inactive: S. cerevisiae deletion strains, locus YAL013W, strain DEP1, active compounds read low 1.01 | S. cerevisiae deletion strains, locus YBR021W, strain FUR4, active compounds read low 1.01 | S. cerevisiae deletion strains, locus YBR229C, strain ROT2, active compounds read low 0.965 | S. cerevisiae deletion strains, locus YCL029C, strain bik1, active compounds read low 0.982 | S. cerevisiae deletion strains, locus YDL035C, strain GPR1, active compounds read low 0.993 | S. cerevisiae deletion strains, locus YDL074C, strain BRE1, active compounds read low 0.96 | [1] 0.988 | S. cerevisiae deletion strains, locus YDL134C, strain PPH21, active compounds read low 0.992 | S. cerevisiae deletion strains, locus YDL185W, strain tfp1, active compounds read low 0.945 | S. cerevisiae deletion strains, locus YDL192W, strain arf1, active compounds read low 0.977 | S. cerevisiae deletion strains, locus YDR101C, strain arx1, active compounds read low 0.993 | S. cerevisiae deletion strains, locus YDR150W, strain NUM1, active compounds read low 0.991 | S. cerevisiae deletion strains, locus YDR162C, strain NBP2, active compounds read low 0.987 | S. cerevisiae deletion strains, locus YDR318W, strain mcm21, active compounds read low 0.985 | S. cerevisiae deletion strains, locus YDR388W, active compounds read low 0.989 | S. cerevisiae deletion strains, locus YDR502C, strain sam2, active compounds read low 0.976 | S. cerevisiae deletion strains, locus YEL061C, strain CIN8, active compounds read low 0.995 | S. cerevisiae deletion strains, locus YER110C, active compounds read low 0.982 | S. cerevisiae deletion strains, locus YER155C, strain BEM2, active compounds read low 1.01 | S. cerevisiae deletion strains, locus YER167W, strain BCK2, active compounds read low 0.998 | S. cerevisiae deletion strains, locus YGL078C, strain dbp3, active compounds read low 0.992 | S. cerevisiae deletion strains, locus YGL086W, strain mad1, active compounds read low 0.991 | S. cerevisiae deletion strains, locus YGL248W, strain PDE1, active compounds read low 0.979 | S. cerevisiae deletion strains, locus YGR078C, strain PAC10, active compounds read low 1 | S. cerevisiae deletion strains, locus YGR135W, strain pre9, active compounds read low 0.98 | S. cerevisiae deletion strains, locus YGR229C, strain SMI1, active compounds read low 0.997 | S. cerevisiae deletion strains, locus YGR252W, strain gcn5, active compounds read low 0.962 | S. cerevisiae deletion strains, locus YHR030C, strain SLT2, active compounds read low 1.01 | S. cerevisiae deletion strains, locus YHR079C, strain IRE1 (second series), active compounds read low 0.992 | S. cerevisiae deletion strains, locus YHR094C, strain hxt1, active compounds read low 0.984 | S. cerevisiae deletion strains, locus YHR129C, strain ARP1, active compounds read low 0.992 | S. cerevisiae deletion strains, locus YHR200W, strain rpn10, active compounds read low 0.989 | S. cerevisiae deletion strains, locus YIL066C, strain RNR3, active compounds read low 0.996 | S. cerevisiae deletion strains, locus YIL073C, strain SPO22, active compounds read low 0.974 | S. cerevisiae deletion strains, locus YIL125W, strain kgd1, active compounds read low 0.975 | S. cerevisiae deletion strains, locus YIR030C, strain dcg1, active compounds read low 0.988 | [2] 1.01 | S. cerevisiae deletion strains, locus YJL134W, strain LCB3, active compounds read low 0.986 | S. cerevisiae deletion strains, locus YJL168C, strain set2, active compounds read low 0.986 | S. cerevisiae deletion strains, locus YJL187C, strain SWE1 (second series), active compounds read low 0.99 | S. cerevisiae deletion strains, locus YJR043C, strain POL32, active compounds read low 0.998 | S. cerevisiae deletion strains, locus YJR075W, strain HOC1, active compounds read low 0.985 | S. cerevisiae deletion strains, locus YKL009W, strain mrt4, active compounds read low 0.955 | S. cerevisiae deletion strains, locus YKL068W, active compounds read low 0.981 | S. cerevisiae deletion strains, locus YKL085W, strain MDH1 (second series), active compounds read low 0.98 | S. cerevisiae deletion strains, locus YKL085W, strain MDH1, active compounds read low 0.98 | S. cerevisiae deletion strains, locus YKL190W, strain CNB1, active compounds read low 0.996 | S. cerevisiae deletion strains, locus YKR001C, strain vps1, active compounds read low 0.978 | S. cerevisiae deletion strains, locus YLR039C, strain RIC1, active compounds read low 0.944 | S. cerevisiae deletion strains, locus YLR058C, strain SHM2, active compounds read low 0.988 | S. cerevisiae deletion strains, locus YLR102C, strain apc9, active compounds read low 0.977 | S. cerevisiae deletion strains, locus YLR262C, strain YPT6, active compounds read low 0.937 | S. cerevisiae deletion strains, locus YLR268W, strain sec22, active compounds read low 0.984 | S. cerevisiae deletion strains, locus YLR330W, strain CHS5, active compounds read low 0.998 | S. cerevisiae deletion strains, locus YLR342W, strain FKS1 (second series), active compounds read low 0.983 | S. cerevisiae deletion strains, locus YLR371W, strain rom2, active compounds read low 0.975 | S. cerevisiae deletion strains, locus YLR418C, strain cdc73, active compounds read low 0.989 | S. cerevisiae deletion strains, locus YML016C, strain PPZ1, active compounds read low 0.964 | S. cerevisiae deletion strains, locus YML032C, strain rad52, active compounds read low 0.982 | S. cerevisiae deletion strains, locus YML124C, strain tub3, active compounds read low 0.992 | S. cerevisiae deletion strains, locus YMR078C, strain ctf18, active compounds read low 0.977 | S. cerevisiae deletion strains, locus YMR223W, strain ubp8, active compounds read low 0.991 | S. cerevisiae deletion strains, locus YMR263W, strain SAP30, active compounds read low 0.952 | S. cerevisiae deletion strains, locus YMR307W, strain GAS1, active compounds read low 0.991 | S. cerevisiae deletion strains, locus YNL067W, strain RPL9B, active compounds read low 0.998 | S. cerevisiae deletion strains, locus YNL128W, strain TEP1, active compounds read low 0.976 | S. cerevisiae deletion strains, locus YNL153C, strain GIM3, active compounds read low 0.998 | S. cerevisiae deletion strains, locus YNL233W, strain BNI4, active compounds read low 1.01 | S. cerevisiae deletion strains, locus YNL250W, strain rad50, active compounds read low 0.979 | S. cerevisiae deletion strains, locus YNL271C, strain bni1, active compounds read low 0.987 | S. cerevisiae deletion strains, locus YNL298W, strain CLA4, active compounds read low 0.964 | S. cerevisiae deletion strains, locus YNL307C, strain MCK1, active compounds read low 0.986 | S. cerevisiae deletion strains, locus YNL322C, strain KRE1, active compounds read low 0.986 | S. cerevisiae deletion strains, locus YNR052C, strain pop2, active compounds read low 0.989 | S. cerevisiae deletion strains, locus YOL006C, strain TOP1, active compounds read low 0.983 | S. cerevisiae deletion strains, locus YOL012C, strain htz1 0.943 | S. cerevisiae deletion strains, locus YOL147C, strain pex11, active compounds read low 0.991 | [3] 0.974 | S. cerevisiae deletion strains, locus YOR069W, strain VPS5, active compounds read low 1 | S. cerevisiae deletion strains, locus YOR136W, strain idh2, active compounds read low 0.995 | S. cerevisiae deletion strains, locus YOR144C, strain elg1, active compounds read low 0.991 | S. cerevisiae deletion strains, locus YOR184W, strain ser1, active compounds read low 0.985 | S. cerevisiae deletion strains, locus YOR316C, strain cot1, active compounds read low 0.975 | S. cerevisiae deletion strains, locus YPL055C, strain LGE1, active compounds read low 0.971 | S. cerevisiae deletion strains, locus YPL241C, strain CIN2, active compounds read low 0.997 | S. cerevisiae deletion strains, locus YPR119W, strain clb2, active compounds read low 0.995 | S. cerevisiae deletion strains, locus YPR141C, strain kar3, active compounds read low 0.964 | S. cerevisiae deletion strains, locus YPR163C, strain tif3, active compounds read low 0.99 | S. cerevisiae deletion strains, locus YPR167C, strain met16, active compounds read low 0.987 | S. cerevisiae deletion strains, strain wtn01, active compounds read low 0.98 | S. cerevisiae strains, strain wild type, active compounds read low 0.991
